Structures are written as SMILES. Compounds without any hit were thinned out: in the full panel of roughly 83,000, 20% have a hit.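 Single-dose data. Exposure time 48 hours. Values below 10 considered active.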 Unmarked numbers belong to inactive results. Calls of active or inactive are those of the source.

Common to all, as to assay: NCI-60 one-dose screen, 48 h (100 = growth as untreated, 0 = no growth, -100 = all killed)
Common to all, as to details: 10 µM unless noted

Experiment [1] has as its system HCT-15 colon.
For experiment [2], the system named is HT29 colon.
Experiment [3] concerns U251 CNS.
The subject of experiment [4] is PC-3 prostate.
Experiment [5] has as its system SK-MEL-5 melanoma.
Experiment [6] has as its system UACC-62 melanoma.
In experiment [7] the test system is LOX IMVI melanoma.
Experiment [8] relates to SK-MEL-28 melanoma.
Experiment [9] relates to SK-MEL-2 melanoma.
For experiment [10], the system named is EKVX NSCLC.
Experiment [11] deals with SN12C renal.
The subject of experiment [12] is UO-31 renal.
Experiment [13] has as its system TK-10 renal.
Experiment [14] deals with ACHN renal.
The subject of experiment [15] is A498 renal.
Experiment [16] deals with CCRF-CEM leukemia.
Experiment [17] has as its system MOLT-4 leukemia.
In experiment [18] the test system is SNB-19 CNS.
Experiment [19] concerns CAKI-1 renal.

Regarding `O=[N+]([O-])c1ccc(Sc2ncccn2)c([N+](=O)[O-])c1`, the growth was 38.9% in [1]; 62.2% in experiment [2]; 78.6% in experiment [3]; 32.9% in experiment [4]; 76.7% in experiment [5]; 60.7% in experiment [6]. Further, the growth is 68.1% in [7]; 71.9% in [8]; 48.5% in [9]; 65.8% in experiment [10]; 58.5% in experiment [11]; 1.15% (active) in [12]. Moreover, the growth was 53.7% in experiment [13]; 27.8% in experiment [14]; 72.5% in experiment [15]; -37.2% (active) in experiment [16]; -25.8% (active) in [17].

For the compound `COc1ccc(C(=O)N2NC(=O)/C(=C/c3ccc(Br)cc3)N=C2c2ccccc2)cc1`, the growth in experiment [1] is 94.8%; in experiment [2] it was 93.2%; in [18] it was 87.4%; in [3], 72.9%; in [5], 93.8%; in experiment [6], 68.3%. Further, the growth in [7] was 87.9%; in [8], 94.5%; in experiment [10] it was 95.7%; in [11], 74.1%; in [12], 92.8%; in experiment [13], 107%. Moreover, the growth in experiment [14] was 87.8%; in [19], 96.9%; in [15], 83.5%; in experiment [17], 17.3%.

Turning to `CCOC(=O)c1c(/N=C2\SC(=O)/C(=C\C(=O)OC)N2NC)sc2c1CCN(C(=O)OCC)C2`, the growth was 95.9% in [1]; 99% in experiment [2]; 99.2% in experiment [18]; 101% in experiment [3]; 99.5% in experiment [5]; 97.7% in experiment [6]. Also, the growth in [7] was 94.2%; in experiment [8], 101%; in [9] it was 92.5%; in [10] it was 89.1%; in [11], 98.9%; in [12], 87%. Also, the growth in experiment [13] was 121%; in [14], 102%; in experiment [19], 103%; in experiment [15], 110%; in [16], 101%; in experiment [17] it was 106%.

Turning to `COc1ccc(N2CCN(Cc3cc(C(=O)/C=C/c4c[nH]c5ccccc45)ccc3O)CC2)cc1`, the growth in experiment [1] is 98.7%; in experiment [2] it was 106%; in experiment [18], 100%; in [3], 95%; in experiment [5], 99.6%; in experiment [6] it was 101%. For the same compound, the growth in experiment [7] was 97.2%; in experiment [8], 110%; in experiment [9] it was 107%; in [11] it was 97.1%; in [12], 55.9%; in experiment [13], 117%. Further, the growth is 97.4% in [14]; 90.2% in experiment [19]; 106% in experiment [15]; 95.8% in experiment [16]; 95% in experiment [17].

`CN1CCN(Cc2ccc(NC(=O)c3cncc(C#Cc4cnc(N)c5cnccc45)c3)cc2C(F)(F)F)CC1`: the growth in experiment [1] was 7.9% (active); in experiment [2], -14.7% (active); in experiment [3] it was 28.9%; in experiment [4], 26.8%; in [5], -45.3% (active); in experiment [6] it was -74.8% (active). Also, the growth in experiment [7] was -93.4% (active); in experiment [8], -84.5% (active); in experiment [9] it was -65.4% (active); in [10], 2.4% (active); in [11] it was 5.24% (active); in experiment [12], -21.1% (active). Further, the growth in experiment [13] was 12.8%; in experiment [14] it was -9.19% (active); in experiment [19] it was -18.9% (active); in [15] it was -54.8% (active); in [16], 13%; in experiment [17], 16.8%.

`CCCCN(CCCC)C(=O)CC`: the growth was 101% in experiment [1]; 110% in [2]; 114% in [18]; 120% in experiment [3]; 103% in experiment [5]; 106% in [6]. For the same compound, the growth in experiment [7] is 104%; in experiment [8], 114%; in [9], 112%; in [10], 105%; in experiment [11], 109%; in experiment [12], 99.5%. For the same compound, the growth in experiment [13] is 114%; in [14], 112%; in experiment [19] it was 109%; in [15] it was 97.7%; in experiment [16], 96.8%; in experiment [17], 97.8%.

As to `CC(C)(C)n1cc(-c2ccnc(NCCCNS(=O)(=O)c3cccc(F)c3)c2)c(-c2cccc(O)c2)n1`, the growth in experiment [1] was -7.15% (active); in [2], 12.6%; in [3], 49.9%; in [4], 32.9%; in experiment [5] it was 26.1%; in experiment [6] it was 64.5%. Also, the growth in experiment [7] was -71.1% (active); in experiment [8], 47.2%; in experiment [9] it was 61%; in experiment [10], 51.5%; in experiment [11], 59.7%; in experiment [12], 57.8%. Further, the growth was 97.9% in experiment [13]; 51.7% in experiment [14]; 56.2% in experiment [19]; 51.9% in experiment [15]; 39.6% in [16]; 33.4% in [17].

Take `Cc1cc(C2(c3cc(C)c(O)cc3C)OS(=O)(=O)c3ccccc32)c(C)cc1O`: the growth in experiment [1] is 105%; in [2], 92.9%; in experiment [18], 94.2%; in experiment [3], 78%; in experiment [5], 104%; in experiment [6], 90.9%. Further, the growth in [7] is 105%; in experiment [9], 111%; in experiment [10], 105%; in experiment [11] it was 96.7%; in [12], 69.4%; in [13] it was 88.5%. Besides, the growth in [14] is 105%; in experiment [19], 95.7%; in experiment [15] it was 93.9%; in [16] it was 93.7%; in [17] it was 96.3%.

With `COc1ccc(C2C(C#N)=C(N)Oc3c2ccc2ccccc32)cc1` (configuration not stated), the growth in experiment [1] is 28.3%; in [2] it was 34.1%; in experiment [18], 46.7%; in experiment [3], 35.4%; in experiment [5] it was 31.2%; in [6] it was 23.6%. For the same compound, the growth was 27.1% in [7]; 52.2% in experiment [8]; 24.8% in experiment [9]; 73.8% in experiment [10]; 51.5% in experiment [11]; 38.8% in experiment [12]. Moreover, the growth in [13] was 81%; in experiment [14] it was 52.5%; in [19], 30.8%; in experiment [15] it was 0% (active); in [16], 24.2%; in [17] it was 31.7%.
